Pf growth 48h = P. falciparum growth inhibition at 48 hours (one generation). Potency, µM (series often up to 28.7 µM), inactives show at the highest dose activity change, negative = inhibition, usual class: inhibitors. 310,000 tested, 5.9% active. P. falciparum luciferase growth in erythrocytes, 48 h; note: % is set by controls: 0 for no effect and ±100 for the full control effect
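Erythrocytes infected with P. falciparum carrying an integrated firefly luciferase reporter (2% hematocrit, 0.1% parasitemia final) were exposed to compounds in RPMI 1640 with 0.5% Albumax at 37 C, 5% CO2. Growth inhibition was scored as reduced luminescence.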
Pf growth 96h = inhibits malaria parasite growth, 96 h | AID 504834 | 320,000 tested, 6.9% active | P. falciparum luciferase reporter growth, 96 h | Potency, µM (top dose mostly 28.7 µM), without a hit: at the top dose activity change, negative = inhibition, most hits filed as inhibitors; note: % is set by controls: 0 for no effect and ±100 for the full control effect
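Parasite growth measured via integrated firefly luciferase reporter in P. falciparum. Infected erythrocytes at 2% hematocrit, 0.05% parasitemia final were treated 96 hours at 37 C under 5% CO2, and luminescence was read.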
AmpC detergent = inhibitors of E. coli AmpC beta-lactamase with detergent. P00811. Potency, µM (doses to about 114 µM), for inactives: at the highest dose activity change, negative = inhibition, most hits filed as inhibitors. AID 485294. AmpC hydrolysis of nitrocefin, absorbance 480 nm, 0.01% Triton. 370,000 tested, 0.041% active;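 note: 0% = no-compound wells and -100% = no-enzyme wells; nearly all actives have a fitted effect of over 25% in size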
Target sequence (P00811 whole entry, looked up): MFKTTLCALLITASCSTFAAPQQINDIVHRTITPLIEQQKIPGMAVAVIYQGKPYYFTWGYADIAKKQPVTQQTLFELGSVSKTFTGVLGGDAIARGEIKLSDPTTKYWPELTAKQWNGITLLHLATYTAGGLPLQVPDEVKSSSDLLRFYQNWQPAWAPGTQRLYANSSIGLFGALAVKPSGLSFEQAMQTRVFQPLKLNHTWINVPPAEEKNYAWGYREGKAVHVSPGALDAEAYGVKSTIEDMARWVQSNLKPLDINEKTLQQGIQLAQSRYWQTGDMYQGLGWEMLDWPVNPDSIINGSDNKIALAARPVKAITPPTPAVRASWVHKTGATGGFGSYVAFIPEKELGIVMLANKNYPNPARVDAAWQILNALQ
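20 mM phosphate pH 7.0 + 0.01% (detergent screen) or 0.0001% Triton X-100; 5.3 nM AmpC reagent; cpd preinc 15 min RT; nitrocefin (800 uM stock) to start; A480 q20 s × 4 min; Activity was normalised to no-enzyme and no-compound control wells.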
Sm TGR inh = inhibitors of Schistosoma mansoni thioredoxin glutathione reductase | Q962Y6 | purified TGR, DTNB reduction, TNB absorbance 405 nm | Potency, µM (doses to about 114 µM), without a hit: top-dose activity change, negative = inhibition, usual class: inhibitors | 360,000 tested, 3% active | AID 485364; note: % is set by controls: 0 for no effect and ±100 for the full control effect; nearly all actives have a fitted effect of over 60% in size
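TGR 20 nM + NADPH 100 uM (dispensed conc.), cpd preinc 15 min RT; start with NADPH (500 uM addition) then DTNB (15 mM addition). Kinetic TNB absorbance, 405 nm filter. Four-parameter Hill fit across titration.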
SARS PLP yeast = inhibitors of SARS-CoV papain-like protease in yeast; S. cerevisiae expressing SARS-CoV PLpro, growth rescue; Potency, µM (titrated, usually from 32.9 µM), without a hit: top-dose activity, positive = growth rescue, actives largely listed as activators; 330,000 tested, 0.19% active; AID 485353; calls by dose curve; note: 0% is about no effect; nearly all actives have a fitted effect of over 55% in size
AmpC inh no detg = inhibitors of E. coli AmpC beta-lactamase without detergent; 330,000 tested, 0.52% active; P00811; AmpC nitrocefin hydrolysis, absorbance 480 nm, 0.0001% Triton; Potency, µM (top dose mostly 57.1 µM), inactives show at the highest dose activity change, negative = inhibition, actives largely listed as inhibitors;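 note: plate controls were no compound for no effect and no enzyme for full effect; nearly all actives have a fitted effect of over 20% in size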
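20 mM phosphate pH 7.0 + 0.01% (detergent screen) or 0.0001% Triton X-100; 5.3 nM AmpC reagent; cpd preinc 15 min RT; nitrocefin (800 uM stock) to start; A480 q20 s × 4 min; Activity was normalised to no-enzyme and no-compound control wells.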
Numbers without * were called inactive; u = inconclusive; x = no result given; [ ] = dose if it differs, or a comment. This is a sample that favours compounds with a hit; in the whole collection about 12% have one here. Unless noted, calls come from the whole dose curve; as a rule, active = well fitted curve in the direction sought with a large enough effect; inconclusive = small, poorly fitted or top-dose-only effect, or another doubt; inactive = no such curve, though single readings can be large; an effect the other way counts as inactive or inconclusive. Potency is the fitted concentration of half-maximal effect.

SMILES | Pf growth 48h | Pf growth 96h | AmpC detergent | Sm TGR inh | SARS PLP yeast | AmpC inh no detg
CCOC(=O)c1cnc2ccc(OCC)cc2c1N1CCN(c2ccccc2)CC1 | u | x | -18% | -20% | -32% | 69%
Cc1c(C(=O)N2CCN(c3ncccn3)CC2)oc2c(Cl)cccc12 | u | -20% | u | -2% | 1% | 93%
CCOC(=O)c1c(C)n(OCc2ccccc2)c2ccc3nonc3c12 | u | u | -7% | -14% | -5% | -34%
CCc1cccc(C)c1NC(=O)c1cn2c3c(ccc(Cl)c3c1=O)OC(C)C2 (centres undefined) | x | x | 1% | -4% | x | x
COc1ccccc1CN(CC(=O)NCc1ccc2c(c1)OCO2)C(=O)c1ccc2c(c1)OCCO2 | -23% | 9.3µM* | -3% | 5% | -21% | -15%
CN(Cc1ccc(Cl)cc1Cl)C(=O)CCNC(=O)c1ccco1 | u | u | -4% | -30% | 10% | 3%
CC1=C(C(=O)OCC(C)C)C(c2ccsc2)C2=C(CCCC2=O)N1 (centres undefined) | 13µM* | 8.3µM* | -1% | 5% | 12% | -14%
COc1ccccc1CNC(=O)CN(c1ccc(C)cc1)S(=O)(=O)c1c(C)nn(C)c1C | u | 4.1µM* | 0% | -17% | 26% | 207%
COc1ccccc1-c1nnc(SCC(=O)NC2CCS(=O)(=O)C2)n1CCc1ccccc1 (centres undefined) | 8% | 5% | 3% | -2% | -2% | 28%
CCOc1ccc(NC(=O)CSc2nc3ccccc3nc2N2CCOCC2)cc1 | u | 12µM* | -18% | -28% | 4% | -11%
Cn1cc(C(=O)c2ccc(Cl)cc2Cl)cc1C(=O)N/N=C(\N)COc1ccc(Cl)cc1 | 0% | 9.3µM* | -1% | -1% | 21% | -38%
O=S1(=O)C=CC(c2ccccc2)C1 (centres undefined) | 30% | 3% | -1% | 4% | 1% | -19%
O=C(CSc1nc2ccccc2c(=O)n1C1CC1)NCc1ccccc1 | -9% | 15µM* | -12% | 14% | 0% | -10%
Cc1ccc(-n2c(=O)c3ccc(C(=O)NCc4ccco4)cc3n(CC(=O)Nc3ccccc3C(F)(F)F)c2=O)cc1 | x | x | -1% | 2% | x | x
COc1cc(NC(=O)c2csc(N)n2)cc(C(=O)Nc2cccc(C(F)(F)F)c2)c1 | 12µM* | u | -9% | 9% | -15% | -3%
O=C(c1ccc(OC2CCN(Cc3ccccc3C(F)(F)F)CC2)cc1)N1CCCCC1 | u | 3.3µM* | 7% | -23% | -8% | 192%
COc1cc(OC)c(OC)cc1CN1CCc2nc(N3CCN(c4ncccn4)CC3)ncc2C1 | x | x | 7% | 22µM* | x | x
Cc1cccc(N(Cc2ccccc2)C(=O)c2cccc(S(=O)(=O)N3CC(C)OC(C)C3)c2)c1 (centres undefined) | 13µM* | u | u | -1% | -5% | 108%
Cc1ccccc1COC(=O)c1cc([N+](=O)[O-])ccc1N1CCOCC1 | -18% | u | 2% | -29% | -9% | 13%
COc1ccc(-c2ccc(CCC(=O)O)n2CC2CCCO2)cc1 (centres undefined) | u | 4% | -5% | 35µM* | 1% | -3%
COc1cc(NC(=O)C2CCCC2)c(OC)cc1Cl | x | 9.3µM* | -2% | -1%[11.4 µM] | 8% | -2%
CCCc1[nH]nc2c1C(c1ccc(OCCN3CCOCC3)c(OCC)c1)C(C#N)=C(N)O2 (centres undefined) | 0% | 15% | -2% | -18% | 12% | 60%
